Source: ChEMBL document CHEMBL1961873, “Compounds: GSK PKIS; Assays: Nanosyn kinase panel” (2012)

Tests used:
[1] = molecular target: Sphingosine kinase 1 (Homo sapiens) (UniProt Q9NYA1); conditions: at 1 µM;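 note: mean SPHK1 inhibition value reported from the GSK PKIS kinase panel screen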
[2] = molecular target: T1, Sphingosine kinase 2 (Homo sapiens) (UniProt Q9NRA0); conditions: at 0.1 µM
T1 sequence (whole entry): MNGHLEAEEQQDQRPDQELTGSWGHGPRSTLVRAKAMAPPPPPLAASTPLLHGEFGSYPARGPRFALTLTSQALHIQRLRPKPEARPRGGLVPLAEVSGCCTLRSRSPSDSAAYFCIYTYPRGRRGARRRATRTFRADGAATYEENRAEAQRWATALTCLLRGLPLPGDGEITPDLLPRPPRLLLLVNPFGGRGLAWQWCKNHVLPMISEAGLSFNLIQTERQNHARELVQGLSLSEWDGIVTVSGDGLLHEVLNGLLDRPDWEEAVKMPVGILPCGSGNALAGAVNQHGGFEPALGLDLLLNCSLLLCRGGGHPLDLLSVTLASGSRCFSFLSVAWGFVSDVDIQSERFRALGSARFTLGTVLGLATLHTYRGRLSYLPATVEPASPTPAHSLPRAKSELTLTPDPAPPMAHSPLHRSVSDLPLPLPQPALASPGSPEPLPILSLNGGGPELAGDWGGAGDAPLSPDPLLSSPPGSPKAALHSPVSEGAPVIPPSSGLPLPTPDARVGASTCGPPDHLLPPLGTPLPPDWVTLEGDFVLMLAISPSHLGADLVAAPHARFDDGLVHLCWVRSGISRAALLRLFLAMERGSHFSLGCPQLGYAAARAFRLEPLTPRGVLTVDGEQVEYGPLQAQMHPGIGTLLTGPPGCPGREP

[3] = molecular target: T1, Sphingosine kinase 2 (Homo sapiens); conditions: at 1 µM
[4] = molecular target: Casein kinase II subunit alpha (Homo sapiens) (UniProt P68400); conditions: at 0.1 µM
[5] = molecular target: Casein kinase II subunit alpha (Homo sapiens) (UniProt P68400); conditions: at 1 µM
[6] = molecular target: T2, Inhibitor of nuclear factor kappa-B kinase subunit alpha (Homo sapiens) (UniProt O15111); conditions: at 0.1 µM
T2 sequence (whole entry): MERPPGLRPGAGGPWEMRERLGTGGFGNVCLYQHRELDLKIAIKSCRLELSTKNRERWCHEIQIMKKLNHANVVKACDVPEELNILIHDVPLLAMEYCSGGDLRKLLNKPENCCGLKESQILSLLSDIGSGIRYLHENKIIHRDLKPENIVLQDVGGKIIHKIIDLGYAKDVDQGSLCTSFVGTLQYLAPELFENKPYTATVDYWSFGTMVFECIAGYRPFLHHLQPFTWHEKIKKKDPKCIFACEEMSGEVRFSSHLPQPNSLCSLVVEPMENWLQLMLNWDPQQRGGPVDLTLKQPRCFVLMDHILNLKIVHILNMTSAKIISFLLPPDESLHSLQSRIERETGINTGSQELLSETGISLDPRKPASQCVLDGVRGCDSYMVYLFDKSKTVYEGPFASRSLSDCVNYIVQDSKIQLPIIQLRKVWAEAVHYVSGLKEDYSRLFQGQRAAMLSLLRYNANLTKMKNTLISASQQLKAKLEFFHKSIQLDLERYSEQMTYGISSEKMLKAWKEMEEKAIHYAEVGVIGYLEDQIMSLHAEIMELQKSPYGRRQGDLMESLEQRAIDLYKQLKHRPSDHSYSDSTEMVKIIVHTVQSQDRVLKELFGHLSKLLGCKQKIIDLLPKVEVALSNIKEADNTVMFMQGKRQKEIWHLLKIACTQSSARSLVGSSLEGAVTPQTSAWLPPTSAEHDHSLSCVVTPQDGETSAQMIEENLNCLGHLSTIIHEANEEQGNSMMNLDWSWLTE

[7] = molecular target: T2, Inhibitor of nuclear factor kappa-B kinase subunit alpha (Homo sapiens); conditions: at 1 µM
[8] = molecular target: T3, Inhibitor of nuclear factor kappa-B kinase subunit beta (Homo sapiens) (UniProt O14920); conditions: at 0.1 µM
T3 sequence (whole entry): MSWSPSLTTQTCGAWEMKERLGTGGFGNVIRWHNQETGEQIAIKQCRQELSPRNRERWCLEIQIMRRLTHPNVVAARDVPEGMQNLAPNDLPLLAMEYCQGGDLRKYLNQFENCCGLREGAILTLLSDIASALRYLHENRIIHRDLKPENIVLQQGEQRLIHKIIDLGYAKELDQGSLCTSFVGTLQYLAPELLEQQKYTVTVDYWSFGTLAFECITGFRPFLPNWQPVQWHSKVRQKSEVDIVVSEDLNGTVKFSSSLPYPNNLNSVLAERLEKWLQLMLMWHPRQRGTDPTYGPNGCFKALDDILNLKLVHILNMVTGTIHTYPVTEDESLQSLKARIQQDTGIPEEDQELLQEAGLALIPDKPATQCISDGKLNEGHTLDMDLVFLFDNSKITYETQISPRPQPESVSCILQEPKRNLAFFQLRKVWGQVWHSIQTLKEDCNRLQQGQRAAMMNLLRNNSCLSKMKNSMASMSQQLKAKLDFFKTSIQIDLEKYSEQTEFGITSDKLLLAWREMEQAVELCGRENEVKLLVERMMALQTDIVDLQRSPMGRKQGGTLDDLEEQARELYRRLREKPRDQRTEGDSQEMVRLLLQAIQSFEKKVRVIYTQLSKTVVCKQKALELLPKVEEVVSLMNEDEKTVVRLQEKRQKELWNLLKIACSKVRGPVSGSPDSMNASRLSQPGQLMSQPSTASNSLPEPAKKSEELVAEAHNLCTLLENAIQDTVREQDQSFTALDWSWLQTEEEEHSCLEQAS

[9] = molecular target: T3, Inhibitor of nuclear factor kappa-B kinase subunit beta (Homo sapiens); conditions: at 1 µM
[10] = molecular target: T4, Inhibitor of nuclear factor kappa-B kinase subunit epsilon (Homo sapiens) (UniProt Q14164); conditions: at 0.1 µM
T4 sequence (whole entry): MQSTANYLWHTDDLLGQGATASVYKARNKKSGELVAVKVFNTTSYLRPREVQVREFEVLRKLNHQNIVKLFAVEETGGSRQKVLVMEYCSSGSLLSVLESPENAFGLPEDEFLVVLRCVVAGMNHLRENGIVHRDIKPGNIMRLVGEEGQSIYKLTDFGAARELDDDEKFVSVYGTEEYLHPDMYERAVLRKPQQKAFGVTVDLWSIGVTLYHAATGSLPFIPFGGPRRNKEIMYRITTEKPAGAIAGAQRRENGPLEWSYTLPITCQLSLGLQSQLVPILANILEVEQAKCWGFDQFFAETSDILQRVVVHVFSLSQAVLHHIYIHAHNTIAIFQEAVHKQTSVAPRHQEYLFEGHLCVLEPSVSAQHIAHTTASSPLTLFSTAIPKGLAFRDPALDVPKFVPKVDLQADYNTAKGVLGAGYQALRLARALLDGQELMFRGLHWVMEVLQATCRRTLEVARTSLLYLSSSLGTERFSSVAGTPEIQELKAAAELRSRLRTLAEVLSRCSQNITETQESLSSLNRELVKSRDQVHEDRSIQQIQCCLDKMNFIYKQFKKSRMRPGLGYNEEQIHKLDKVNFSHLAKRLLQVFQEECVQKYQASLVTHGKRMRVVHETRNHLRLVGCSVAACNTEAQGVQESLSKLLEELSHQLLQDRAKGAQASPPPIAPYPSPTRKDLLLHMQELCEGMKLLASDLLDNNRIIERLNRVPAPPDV

[11] = molecular target: T4, Inhibitor of nuclear factor kappa-B kinase subunit epsilon (Homo sapiens); conditions: at 1 µM
[12] = molecular target: T5, Serine/threonine-protein kinase Nek1 (Homo sapiens) (UniProt Q96PY6); conditions: at 0.1 µM
T5 sequence (whole entry): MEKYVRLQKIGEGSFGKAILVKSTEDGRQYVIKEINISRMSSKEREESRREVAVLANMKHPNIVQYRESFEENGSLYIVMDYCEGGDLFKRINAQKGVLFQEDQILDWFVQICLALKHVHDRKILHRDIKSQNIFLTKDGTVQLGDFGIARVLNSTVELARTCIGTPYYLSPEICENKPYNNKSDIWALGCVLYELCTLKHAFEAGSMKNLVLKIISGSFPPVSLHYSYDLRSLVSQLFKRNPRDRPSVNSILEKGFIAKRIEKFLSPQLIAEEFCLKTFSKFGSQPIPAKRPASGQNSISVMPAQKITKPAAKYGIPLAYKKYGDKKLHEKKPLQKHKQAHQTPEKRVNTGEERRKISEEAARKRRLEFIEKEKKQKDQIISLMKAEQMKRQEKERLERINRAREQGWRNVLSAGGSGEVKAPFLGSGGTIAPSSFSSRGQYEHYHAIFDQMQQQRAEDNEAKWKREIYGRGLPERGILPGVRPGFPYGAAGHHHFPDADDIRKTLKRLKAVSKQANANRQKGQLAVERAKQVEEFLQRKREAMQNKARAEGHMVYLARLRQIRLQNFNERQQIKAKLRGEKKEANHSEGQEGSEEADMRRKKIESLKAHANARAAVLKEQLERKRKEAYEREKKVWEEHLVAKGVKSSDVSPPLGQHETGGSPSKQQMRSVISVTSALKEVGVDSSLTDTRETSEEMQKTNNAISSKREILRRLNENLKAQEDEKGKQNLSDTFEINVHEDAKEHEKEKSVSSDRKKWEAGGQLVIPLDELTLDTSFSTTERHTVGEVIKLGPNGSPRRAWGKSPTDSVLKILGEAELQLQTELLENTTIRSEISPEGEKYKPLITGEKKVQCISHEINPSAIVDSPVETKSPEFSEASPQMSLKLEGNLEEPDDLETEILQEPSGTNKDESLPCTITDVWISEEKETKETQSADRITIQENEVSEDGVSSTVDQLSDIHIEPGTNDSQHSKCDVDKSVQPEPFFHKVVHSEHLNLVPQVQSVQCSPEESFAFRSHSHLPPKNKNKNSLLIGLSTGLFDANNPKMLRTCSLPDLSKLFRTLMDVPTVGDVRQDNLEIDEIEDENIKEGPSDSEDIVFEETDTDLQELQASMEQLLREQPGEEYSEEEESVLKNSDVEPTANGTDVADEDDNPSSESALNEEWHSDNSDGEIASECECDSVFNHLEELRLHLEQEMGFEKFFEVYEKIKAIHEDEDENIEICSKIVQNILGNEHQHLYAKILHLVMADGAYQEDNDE

[13] = molecular target: T5, Serine/threonine-protein kinase Nek1 (Homo sapiens); conditions: at 1 µM
[14] = molecular target: T6, Serine/threonine-protein kinase Nek2 (Homo sapiens) (UniProt P51955); conditions: at 0.1 µM
T6 sequence (whole entry): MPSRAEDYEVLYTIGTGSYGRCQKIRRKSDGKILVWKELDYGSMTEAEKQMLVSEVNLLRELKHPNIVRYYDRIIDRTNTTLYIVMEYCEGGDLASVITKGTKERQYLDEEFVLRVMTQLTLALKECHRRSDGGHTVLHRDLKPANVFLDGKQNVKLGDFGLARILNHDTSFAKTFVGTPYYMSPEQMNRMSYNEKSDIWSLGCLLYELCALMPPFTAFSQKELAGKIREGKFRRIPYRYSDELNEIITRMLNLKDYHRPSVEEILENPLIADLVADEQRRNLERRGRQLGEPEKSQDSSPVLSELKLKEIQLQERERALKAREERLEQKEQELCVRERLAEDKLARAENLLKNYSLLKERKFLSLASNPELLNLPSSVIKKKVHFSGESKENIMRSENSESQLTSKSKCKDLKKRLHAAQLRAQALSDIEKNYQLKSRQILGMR

[15] = molecular target: T6, Serine/threonine-protein kinase Nek2 (Homo sapiens); conditions: at 1 µM
[16] = molecular target: Serine/threonine-protein kinase Nek6 (Homo sapiens) (UniProt Q9HC98); conditions: at 0.1 µM
[17] = molecular target: Serine/threonine-protein kinase Nek6 (Homo sapiens) (UniProt Q9HC98); conditions: at 1 µM
[18] = molecular target: Serine/threonine-protein kinase Nek7 (Homo sapiens) (UniProt Q8TDX7); conditions: at 0.1 µM
[19] = molecular target: Serine/threonine-protein kinase Nek7 (Homo sapiens) (UniProt Q8TDX7); conditions: at 1 µM
[20] = molecular target: T7, Serine/threonine-protein kinase Nek9 (Homo sapiens) (UniProt Q8TD19); conditions: at 0.1 µM;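 note: reported value is the mean percent inhibition of NEK9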
T7 sequence (whole entry): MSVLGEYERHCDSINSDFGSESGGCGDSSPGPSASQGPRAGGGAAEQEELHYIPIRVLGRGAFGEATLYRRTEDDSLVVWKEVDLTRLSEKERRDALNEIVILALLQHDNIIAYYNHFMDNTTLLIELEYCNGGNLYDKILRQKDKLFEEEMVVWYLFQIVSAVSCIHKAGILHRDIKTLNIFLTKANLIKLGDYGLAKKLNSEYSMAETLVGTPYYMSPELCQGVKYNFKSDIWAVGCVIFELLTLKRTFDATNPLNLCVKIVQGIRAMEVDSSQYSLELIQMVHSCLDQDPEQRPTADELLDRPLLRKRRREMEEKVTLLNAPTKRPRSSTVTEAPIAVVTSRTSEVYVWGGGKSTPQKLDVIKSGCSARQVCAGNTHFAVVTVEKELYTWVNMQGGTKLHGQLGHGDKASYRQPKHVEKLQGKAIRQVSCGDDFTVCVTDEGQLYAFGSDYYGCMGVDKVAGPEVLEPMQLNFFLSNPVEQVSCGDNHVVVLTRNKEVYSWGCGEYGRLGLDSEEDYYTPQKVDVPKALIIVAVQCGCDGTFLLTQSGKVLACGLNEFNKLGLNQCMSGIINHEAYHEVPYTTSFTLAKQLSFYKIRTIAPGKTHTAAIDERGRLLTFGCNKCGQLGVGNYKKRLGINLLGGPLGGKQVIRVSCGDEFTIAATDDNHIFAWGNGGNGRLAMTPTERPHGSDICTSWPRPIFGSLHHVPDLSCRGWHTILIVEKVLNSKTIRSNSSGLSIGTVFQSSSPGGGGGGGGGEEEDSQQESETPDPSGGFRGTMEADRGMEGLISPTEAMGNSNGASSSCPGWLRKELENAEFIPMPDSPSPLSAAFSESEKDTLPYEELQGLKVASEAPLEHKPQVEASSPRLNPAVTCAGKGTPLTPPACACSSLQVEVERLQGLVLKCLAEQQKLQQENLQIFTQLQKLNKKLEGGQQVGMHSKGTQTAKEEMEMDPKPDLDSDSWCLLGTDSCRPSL

Sequence of Serine/threonine-protein kinase Nek6 (Homo sapiens) (Q9HC98 whole entry): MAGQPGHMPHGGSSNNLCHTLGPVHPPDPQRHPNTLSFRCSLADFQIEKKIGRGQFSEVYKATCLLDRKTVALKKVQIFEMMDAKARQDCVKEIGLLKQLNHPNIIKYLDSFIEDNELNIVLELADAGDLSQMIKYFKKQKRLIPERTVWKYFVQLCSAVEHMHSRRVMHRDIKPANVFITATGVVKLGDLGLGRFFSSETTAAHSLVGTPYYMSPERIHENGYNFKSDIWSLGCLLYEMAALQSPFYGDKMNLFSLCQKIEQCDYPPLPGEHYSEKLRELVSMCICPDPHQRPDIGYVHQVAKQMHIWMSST
Sequence of Casein kinase II subunit alpha (Homo sapiens) (P68400 whole entry, looked up): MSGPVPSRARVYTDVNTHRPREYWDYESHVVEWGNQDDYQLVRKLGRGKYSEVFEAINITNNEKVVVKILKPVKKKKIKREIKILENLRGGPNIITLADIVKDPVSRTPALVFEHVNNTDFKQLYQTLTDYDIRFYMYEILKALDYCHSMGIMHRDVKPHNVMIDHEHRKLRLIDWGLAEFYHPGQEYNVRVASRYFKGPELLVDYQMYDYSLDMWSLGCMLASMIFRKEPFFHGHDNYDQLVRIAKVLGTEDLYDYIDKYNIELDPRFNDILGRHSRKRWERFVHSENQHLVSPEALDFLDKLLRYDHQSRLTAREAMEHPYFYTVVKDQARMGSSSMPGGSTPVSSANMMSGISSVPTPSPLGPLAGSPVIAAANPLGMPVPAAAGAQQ
Sequence of Serine/threonine-protein kinase Nek7 (Homo sapiens) (Q8TDX7 whole entry, looked up): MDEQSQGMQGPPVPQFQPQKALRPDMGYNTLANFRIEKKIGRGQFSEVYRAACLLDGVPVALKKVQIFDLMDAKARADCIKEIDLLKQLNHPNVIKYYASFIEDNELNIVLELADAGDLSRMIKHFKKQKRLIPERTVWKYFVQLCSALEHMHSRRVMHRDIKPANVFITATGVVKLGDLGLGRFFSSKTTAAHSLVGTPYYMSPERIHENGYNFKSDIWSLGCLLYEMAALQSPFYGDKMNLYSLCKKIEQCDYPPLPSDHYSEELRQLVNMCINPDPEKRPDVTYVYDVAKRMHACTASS
Sequence of Sphingosine kinase 1 (Homo sapiens) (Q9NYA1 whole entry): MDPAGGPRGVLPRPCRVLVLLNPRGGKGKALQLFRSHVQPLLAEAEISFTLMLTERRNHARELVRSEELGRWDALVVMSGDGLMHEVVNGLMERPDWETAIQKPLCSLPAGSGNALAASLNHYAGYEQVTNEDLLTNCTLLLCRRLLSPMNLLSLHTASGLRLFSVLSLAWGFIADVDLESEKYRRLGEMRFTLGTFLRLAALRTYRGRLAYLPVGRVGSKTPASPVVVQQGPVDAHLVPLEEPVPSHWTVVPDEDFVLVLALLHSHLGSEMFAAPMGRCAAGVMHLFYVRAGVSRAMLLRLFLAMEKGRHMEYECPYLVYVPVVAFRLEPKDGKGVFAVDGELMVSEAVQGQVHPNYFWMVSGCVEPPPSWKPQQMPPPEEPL

Compound	inhibition [1] [%]	inhibition [2] [%]	inhibition [3] [%]	inhibition [4] [%]	inhibition [5] [%]	inhibition [6] [%]	inhibition [7] [%]	inhibition [8] [%]	inhibition [9] [%]	inhibition [10] [%]	inhibition [11] [%]	inhibition [12] [%]	inhibition [13] [%]	inhibition [14] [%]	inhibition [15] [%]	inhibition [16] [%]	inhibition [17] [%]	inhibition [18] [%]	inhibition [19] [%]	inhibition [20] [%]
COc1cccc(-n2ncc3c(N/N=C/c4cccc(F)c4)ncnc32)c1	-2.05	3.58	-0.22	1.77	11.4	-0.08	6.98	2.27	0.31	3.6	5.09	2.19	1.87	3.27	2.63	2.56	1.3	4.53	2.91	3.6
COc1ccccc1Nc1ncc(-c2ccccc2)o1	-6.75	-0.59	-0.16	6.18	8.04	10.7	9.03	9.9	9.61	9.49	7.83	3.62	3	6.46	6.16	0.52	1.67	2.39	5.45	5.2
